# TEAD-YAP block: TEAD-YAP interaction inhibition; HEK-TIYL cells, TEAD-Gal4/YAP UAS-luciferase luminescence; inhibition, % at 9.12 µM; actives 1.4% (n = 640,000); AID 1259422; in the data active = inhibition above about 32%;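 also: 0% = median of test compound wells and 100% = reference inhibitor wells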
# MITF inh: blocks human microphthalmia-associated transcription factor | actives 0.91% (n = 650,000) | inhibition, % at 2.6 µM | AlphaScreen MITF homodimerization, bead proximity signal; in the data active = inhibition above about 50%;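 also: 0% = vehicle wells with protein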
# GPR151 activ: activators of human GPR151; PathHunter beta-arrestin GPR151 cells, luminescence; AID 1508602; activation, % at 11.2 µM; Q8TDV0; actives 1% (n = 650,000); in the data active = activation above about 4.9%;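 also: 0% = median of compound wells and 100% = cells with positive control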
# FBW7 activator: human FBW7 E3 ligase activation, primary screen; Q969H0; AID 1259310; actives 0.13% (n = 650,000); AlphaScreen FBW7–phospho-cyclin E peptide binding, activator screen; normalized activity (activation), % at 26.1 µM; in the data active = normalized activity above about 1.9%;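 also: purified mutant Fbw7 with reduced substrate affinity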
# Target sequence (Q969H0 whole entry, looked up): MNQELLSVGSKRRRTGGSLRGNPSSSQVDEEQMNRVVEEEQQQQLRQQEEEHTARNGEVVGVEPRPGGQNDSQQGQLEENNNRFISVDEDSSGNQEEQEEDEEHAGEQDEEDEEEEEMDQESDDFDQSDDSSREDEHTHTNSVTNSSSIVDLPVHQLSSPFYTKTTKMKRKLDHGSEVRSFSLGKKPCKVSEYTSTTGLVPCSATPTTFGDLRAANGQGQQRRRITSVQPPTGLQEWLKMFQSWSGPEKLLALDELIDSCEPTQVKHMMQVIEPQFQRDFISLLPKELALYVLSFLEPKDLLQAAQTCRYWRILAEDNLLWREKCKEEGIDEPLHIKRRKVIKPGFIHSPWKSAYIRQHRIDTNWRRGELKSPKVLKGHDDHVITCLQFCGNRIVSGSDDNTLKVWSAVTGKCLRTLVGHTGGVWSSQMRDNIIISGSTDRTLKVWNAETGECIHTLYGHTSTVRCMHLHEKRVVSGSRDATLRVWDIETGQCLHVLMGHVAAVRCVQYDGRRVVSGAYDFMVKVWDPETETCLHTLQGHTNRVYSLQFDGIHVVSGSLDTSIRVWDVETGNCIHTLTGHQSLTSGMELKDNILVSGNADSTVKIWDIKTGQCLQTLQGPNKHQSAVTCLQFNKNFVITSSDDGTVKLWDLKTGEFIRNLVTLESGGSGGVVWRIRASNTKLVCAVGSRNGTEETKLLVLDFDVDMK
# Numbers without * were called inactive. Compounds with a hit are over-represented: about 3.5% of the library has one in this group of screens.
SMILES,TEAD-YAP block,MITF inh,GPR151 activ,FBW7 activator
O=C(CN1CCOCC1)N1CCN(c2ccccc2)CC1,12,12,0,0
COCCOC(=O)C1=C(C)NC2=C(C(=O)CC(c3cccs3)C2)C1c1ccccc1F (stereo not drawn),15,8,-1,0
COCCNC(=O)c1ccc2cncc(-c3ccsc3)c2n1,78*,14,0,0
CN1CCN(c2ccc(-c3cccc(C(=O)NCc4nc5ccccc5[nH]4)c3)cc2)CC1,68*,3,3,0
Cc1[nH]n(-c2ccccc2)c(=O)c1C1(C(F)(F)F)NC(=O)N(Cc2ccccc2)C1=O (stereo not drawn),-5,-4,-2,0
Oc1ccc(/C=N/N/C(=N/c2ccccn2)c2ccccn2)c(O)c1,59*,45,-4,-2
CCCNc1nc(NCCCN2CCCC2=O)nc2c1ncn2-c1ccsc1,48*,8,-1,0
COc1ccc(/C=C/c2ccc3cccc(OC(C)=O)c3n2)cc1OC(C)=O,75*,17,-4,0
Cc1ccc(C)c(OCC(=O)N/N=C\c2cccn2C)c1,6,19,0,0
Cc1[nH]n(-c2ccccc2)c(=O)c1/C=N/NC(=O)C1COc2ccccc2O1 (stereo not drawn),36*,-12,3,0
O=C1CCCN1CCCNc1nc(-c2ccc(N3CCOCC3)nc2)nc2c1ncn2-c1ccccc1,48*,5,1,0
COc1ccc(-c2nnc(/C=C/c3cccs3)o2)cc1,72*,10,-11,0
CC1Oc2nc3ccccc3cc2CN(Cc2ccc3c(c2)OCO3)C1=O (stereo not drawn),-4,2,1,0
Cn1nccc1C(=O)Nc1nc2c(Cl)c(Cl)ccc2s1,10,-8,0,0
O=C(CCN1C(=O)c2ccccc2C1=O)Nc1c(Cl)cccc1Cl,7,-3,0,0
CN(C)CCNc1ccnc2c(-c3cccc4ccccc34)cnn12,-35,-20,-1,1
O=C(Nc1ccncc1)c1ccc2c(c1)C(=O)N(C1CCCCC1)C2=O,32*,-9,0,0
CS(=O)(=O)C1=NSC2=NC(=O)/C(=C\c3ccc(SCc4ccco4)o3)C(=N)N21,1,72*,0,-1
CCOc1ccc(CC(=O)NCc2ccccc2)cc1,37*,-2,1,0
CC1C(O)=C(c2nc3ccccc3[nH]2)c2nc(=O)c3ccccc3n21 (stereo not drawn),54*,17,-1,-1
CC(=O)Nc1cccc(-c2cc(=O)c3ccccc3o2)c1O,-47,-5,-2,0
Cc1nnc(SCc2ccc(Cl)cc2)nc1/C=C/N(C)C,8,12,0,0
CN1CCN(C2CCN(c3cccc(Cl)c3)CC2)CC1CCO (stereo not drawn),-7,16,-1,0
O=C(N/N=C/c1ccccc1O)c1sc2ccccc2c1O,-2,8,0,0
Cc1csc(NC2OC(=O)c3ccccc32)n1 (stereo not drawn),-6,17,0,0
SMILES,TEAD-YAP block,MITF inh,GPR151 activ,FBW7 activator
O=C(NC(c1ccc(Cl)cc1)c1ccc2cccnc2c1O)c1ccccc1 (stereo not drawn),75*,17,0,-1
CC1(C)OC(=O)C(=C/C=C/c2ccco2)C(=O)O1,9,71*,0,0
CCOc1ccc(S(=O)(=O)Nc2cc3c(C(=O)OC)c(C)oc3c3ccccc23)cc1,63*,-2,2,0
COc1ccc(-c2cc(Nc3ccc(NC(C)=O)cc3)nc(N)n2)cn1,-13,-6,-1,0
CCOc1ccccc1OCC(=O)N/N=C/c1cc(C)ccc1O,61*,-14,0,-2
O=C(NCCCc1ccccc1)c1cc([N+](=O)[O-])ccc1Cl,53*,7,0,1
COc1ccc2occ(C(=O)c3oc4ccccc4c3N)c2c1,32*,-2,-5,0
COc1ccc2cc3c(N)nn(C(=O)Cc4c[nH]c5ccccc45)c3nc2c1,75*,5,0,0
COc1cc(/C=C(/C#N)C(=O)NCC2CCCO2)ccc1OCc1ccc(C(=O)O)cc1 (stereo not drawn),-14,5,2,0
Cc1noc(C)c1COC(=O)c1ccccc1I,2,-3,0,0
O=C(c1cc(COc2ccc3ncccc3c2)on1)N1CCC(N2CCSCC2)CC1,43*,-10,1,0
O=C(CSc1ccccc1)N1CCOc2ccc(-c3ccncc3)cc21,34*,11,-1,0
N#Cc1cc2cc3c(cc2nc1NCCNS(=O)(=O)c1cccc2ccccc12)OCO3,-10,-7,0,0
COc1ccc(NC(=O)c2sc3nc(C)nc(N4CCC(C)CC4)c3c2C)cc1Cl,8,6,1,0
COCCCNC(=O)/C(C#N)=C/c1cc(C)n(-c2ccccc2)c1C,40*,10,1,0
COc1ccc(CC(=O)NC(c2ccc(F)c(F)c2)c2nccn2C)cc1 (stereo not drawn),3,14,-1,0
Cc1ccccc1NC(=O)N1CCC(Cn2cnc3ccccc32)CC1,-7,-8,-1,0
CC[C@H](C)[C@@H]1NC(=O)[C@H]2CN(C(=O)Oc3ccc(F)cc3)CCN2C1=O,3,-7,1,0
COc1cccc(C2=Nn3c(nnc3-c3ccccc3)SC2)c1,10,5,0,1
COc1ccc(CCNC(=O)c2sc3ncnc(N4CCN(c5ccccn5)CC4)c3c2C)cc1OC,70*,-5,0,0
Cc1ccc(NC(=S)N(Cc2ccccc2)Cc2cccs2)cc1Cl,36*,-5,0,0
CCCOc1ccc(/C=N/NC(=O)Cc2cn3ccsc3n2)c(O)c1,-23,2,0,0
OCc1ccc(-c2ncn(-c3ccc(Nc4nccc(-c5cc(F)cc(N6CCOCC6)c5)n4)cc3)n2)nc1,83*,-1,0,0
N#Cc1cc2c(nc1SCC(=O)N1CCOCC1)CCCCC2,83*,-5,0,0
O=C(Nc1nc2c(s1)CCCC2)c1cc(Cl)sc1Cl,49*,17,-9,0
SMILES,TEAD-YAP block,MITF inh,GPR151 activ,FBW7 activator
COc1ccc(OC)c(Cn2c(O)c(/C=C3\C=CC=N3)c(=O)[nH]c2=O)c1,40*,6,2,0
CC1(C)CC(=O)C(C=Nc2ccccc2C(F)(F)F)=C(O)C1,5,12,1,0
CCOc1ccc(-c2nc(-c3ccccc3)no2)cc1,62*,13,-3,0
COc1ccc(-c2cc(Nc3ccc(Oc4ccccc4)cc3)nc(N)n2)cn1,44*,6,2,0
COc1ccc(-c2nc(NCCCN3CCCC3=O)c3ncn(-c4ccsc4)c3n2)cn1,49*,-4,0,0
CCc1ccc(NC(=O)c2ccc(-n3cnnn3)cc2)cc1,-8,-5,0,0
COCC(C)NC(=O)c1ccc(C)c([N+](=O)[O-])c1 (stereo not drawn),-1,-6,1,0

# High-throughput results from PubChem BioAssay.
